Assay in all cases: NCI-60 one-dose screen, 48 h (100 = growth as untreated, 0 = no growth, -100 = all killed)
Common to all, as to settings: 10 µM unless noted

The test system of assay [1] is T-47D breast.
In assay [2] the test system is BT-549 breast.
For assay [3], the system named is MDA-MB-435 melanoma.
The subject of assay [4] is SW-620 colon.
For assay [5], the system named is MCF7 breast.
For assay [6], the system named is HCT-116 colon.
Assay [7] has as its system HCC-2998 colon.
Assay [8] has as its system KM12 colon.

The structures appear in SMILES notation. About 83,000 compounds went through this panel and 20% of them were active in at least one assay; those are over-represented in the sample as a whole.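 Compound tested at a single concentration for 48 hours in 96-well plates; a percent growth value below 10 was scored as active.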 A number with no mark means an inactive call. Calls of active or inactive are those of the source.

Regarding `Cc1ncc(C(=O)Nc2ccc(CN3CCN(C)CC3)c(C(F)(F)F)c2)cc1C#Cc1cnc2cccnn12`, the growth was 40% in assay [1]; -10.8% (active) in assay [2]; -54.1% (active) in assay [3]; -5.14% (active) in assay [4]; 2.92% (active) in assay [5]; 0.541% (active) in assay [6]. Also, the growth in assay [7] was 11.1%; in assay [8], -0.978% (active).

In the case of `CCCCN1CCCn2c1nc1c2c(=O)n(CCC)c(=O)n1CCC`, the growth in assay [1] is 101%; in assay [2] it was 98.1%; in assay [3], 102%; in assay [4] it was 96%; in assay [5], 100%; in assay [6], 98.3%. The growth is 104% in assay [7] and 100% in assay [8].

Consider `CCCCn1cnc2c(Sc3c([N+](=O)[O-])ncn3C)nc(N)nc21`, for which the growth in assay [1] is 74.1%; in assay [2], 98.3%; in assay [3], 102%; in assay [4] it was 102%; in assay [5] it was 91%; in assay [6], 87.3%. For the same molecule, the growth in assay [7] is 113%; in assay [8], 108%.

For `CCCOc1cc2ccccc2cc1C(=O)Nc1nc(NC)c2c(ccc3nccc32)[nH]1`, the growth in assay [1] is -52.5% (active); in assay [2], -27.4% (active); in assay [3] it was -89.2% (active); in assay [4], -75% (active); in assay [5] it was -61.9% (active); in assay [6] it was -72.3% (active). Further, the growth in assay [7] is -70.5% (active); in assay [8], -72.2% (active).

On to `Cc1cc(N2CCOCC2)nc(N[C@@H]2CCC[C@H](Nc3ccnc4cc(Cl)ccc34)C2)n1`, for which the growth was -56.6% (active) in assay [1]; 26% in assay [2]; -83% (active) in assay [3]; -1.97% (active) in assay [4]; 5.31% (active) in assay [5]; -6.15% (active) in assay [6]. Moreover, the figures for the growth in assay [7] and in assay [8] were 11.2% and 20.6%, respectively.

In the case of `Cc1ccccc1COc1ccc(-c2onc(C)c2-c2ccc(Cl)cc2)cc1`, the growth in assay [1] is 61.1%; in assay [2] it was 66.2%; in assay [3], -1.01% (active); in assay [4], 31.7%; in assay [5], 31.7%; in assay [6] it was 34%. For the same molecule, the values for the growth in assay [7] and in assay [8] were 86.6% and 54.3%, respectively.

For `CCN1CCN(c2nc(NCCCNc3ccnc4cc(Cl)ccc34)c3ccccc3n2)CC1`, the growth is -4.69% (active) in assay [1]; 68.7% in assay [2]; -81.7% (active) in assay [3]; 9.73% (active) in assay [4]; 23.2% in assay [5]; 20.7% in assay [6]. The growth is 21.9% in assay [7] and 29.3% in assay [8].

As for `O=C1c2ccccc2C(=O)c2c1ccc1[nH]c(-c3cccs3)nc21`, the growth in assay [1] was 56.1%; in assay [2], 65.5%; in assay [3], 101%; in assay [4], 90.7%; in assay [5] it was 66.4%; in assay [6] it was 70.5%. For the same molecule, the growth is 99.3% in assay [7] and 70.5% in assay [8].

In the case of `c1ccc(-c2c(-c3ccccc3)[n+](Cc3ccc4ccccc4c3)c(-c3ccc(-c4nc5ccccc5s4)cc3)n2Cc2ccc3ccccc3c2)cc1`, the growth was -78.2% (active) in assay [1]; -87.5% (active) in assay [2]; -76.9% (active) in assay [3]; -78.3% (active) in assay [4]; -65.5% (active) in assay [5]; -83.5% (active) in assay [6]. Moreover, the results for the growth in assay [7] and in assay [8] were -93.8% (active) and -88.1% (active), respectively.

In the case of `C=CC(=O)Nc1cccc(-c2nc(SC)nc(Nc3ccccc3OC)c2C#N)c1`, the growth is 3.01% (active) in assay [1]; 57.1% in assay [2]; 18.7% in assay [3]; 17.2% in assay [4]; 2.55% (active) in assay [5]; 2.91% (active) in assay [6]. Also, the growth in assay [7] was 81.3%; in assay [8], 82.8%.

For `COc1cc2nnc3c4cccnc4[nH]c3c2cc1OC`, the growth in assay [1] is 24.5%; in assay [2] it was 72.9%; in assay [3], 49.7%; in assay [4] it was 9.61% (active); in assay [5], 2.75% (active); in assay [6], 5.66% (active). The growth in assay [7] is 88%; in assay [8] it was 32%.

Consider `C#CCOc1ccc2ncnc(Nc3cccc(CNC(=O)CCl)c3)c2c1`, for which the growth in assay [1] was 29.6% [8.25 µM]; in assay [2], 47.7% [8.25 µM]; in assay [3], 49.6% [8.25 µM]; in assay [4], 30.4% [8.25 µM]; in assay [5] it was 30.4% [8.25 µM]; in assay [6], 26% [8.25 µM]. The growth was 99% [8.25 µM] in assay [7] and 63.2% [8.25 µM] in assay [8].

As for `Cn1c(NCCc2ccc(O)c(O)c2)nc2c1c(=O)n(Cc1ccc(Cl)c(Cl)c1)c(=O)n2C`, the growth is 58% in assay [1]; 67.1% in assay [2]; 73% in assay [3]; 76.5% in assay [4]; 79% in assay [5]; 64.8% in assay [6]. Further, the figures for the growth in assay [7] and in assay [8] were 90.6% and 71.9%, respectively.

Consider `COc1ccc(-c2cc(-c3ccc(Nc4ccnc5cc(Cl)ccc45)cc3)nc(N3CCOCC3)n2)cc1`, for which the growth in assay [1] is -23% (active); in assay [2], 45.8%; in assay [3] it was 10.1%; in assay [4], 8.98% (active); in assay [5], 22.7%; in assay [6], 52.8%. The growth in assay [7] was 98.8%; in assay [8], 44.9%.

`CCN(CC)c1ccc(/C=N\NC(=O)/C=C/C=C/c2ccc3c(c2)OCO3)c(O)c1`: the growth in assay [1] was 26.3%; in assay [2], 51.8%; in assay [3] it was 48.9%; in assay [4], 32.3%; in assay [5], 19.5%; in assay [6] it was 7.86% (active). Further, the figures for the growth in assay [7] and in assay [8] were 54% and 30.2%, respectively.
